The source made the active and inactive calls.
Legend:
[1] = small-molecule microarray binders of probe aShh, primary screen, biochemical, biotinylated probe, 635/667 nm fluorescence (AID 1114); details: higher = more signal;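 further: probe is biotin-labelled aShh protein from a stem cell growth factor screen; measures binding of labelled protein to compounds printed on the slide; score merges feature fluorescence at 667 nm with signal-to-noise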
[2] = small-molecule microarray binders of probe aNog, primary screen, biochemical, biotinylated probe, 635/667 nm fluorescence (AID 1115); details: higher = more signal;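 further: probe is biotinylated aNog protein used at 0.15 µg/mL for 1 h at 4 C; z-score combines 667 nm fluorescence of each spot with its signal to noise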
[3] = target: Torsin-1A-interacting protein 1 (Homo sapiens) (UniProt Q5JTV8); experiment: LAP1 binders from COS7 cell lysate, primary screen, small-molecule microarray, 635/667 nm fluorescence (AID 1116); details: COS7-hLAP1 lysate binding, 635 nm fluorescence, higher = more signal
[4] = target: Albumin (Bos taurus) (UniProt P02769); experiment: bovine serum albumin binders on microarray, profiling panel, artefact control for SMM control protein annotation, biochemical, small-molecule microarray, Alexa647 label, 635/667 nm fluorescence (AID 1118); details: BSA-A647 binding, fluorescence 635 nm, higher = more signal;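 further: score merges 667 nm emission intensity and signal-to-noise per printed compound spot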
[5] = small-molecule microarray binders of probe aXIP, primary screen, biochemical, NeuroSMM set, 635/667 nm fluorescence (AID 1119); details: higher = more signal, called active from +8 up or from −8 down;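 further: probe is the protein aXip251-270 applied at 1 µg/mL to compound-printed slides; binding of probe to printed compounds measured as 667 nm fluorescence plus signal to noise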
[6] = small-molecule binders of probe aNOTCH3, primary screen, biochemical, small-molecule microarray, 635/667 nm fluorescence (AID 1120); details: higher = more signal;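 further: probe is a biotin-tagged antibody raised against NOTCH3 rather than NOTCH3 protein; score merges spot fluorescence near 667 nm with spot signal to noise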
[7] = small-molecule binders of probe aNOTCH2, primary screen, biochemical, small-molecule microarray, 635/667 nm fluorescence (AID 1121); details: higher = more signal;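 further: score merges feature fluorescence read at 667 nm with its signal to noise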
[8] = target: Carbonic anhydrase 2 (Homo sapiens) (UniProt P00918); experiment: CAII small-molecule binders, profiling panel, biochemical, small-molecule microarray, Alexa647-labelled CAII (AID 1122); details: CAII-A647 binding fluorescence, higher = more signal
[9] = COS7 lysate on small-molecule microarray, probe aHis, 635 nm (AID 1123); details: COS7 cell lysate, fluorescence, higher = more signal;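 further: z-score combines 667nm fluorescence intensity with signal-to-noise per printed compound spot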
[10] = compound binding in COS7 lysate, probe aLAP1, primary screen, cell lysate, small-molecule microarray (AID 1124); details: probe aLAP1, fluorescence, higher = more signal;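 further: lysate comes from COS7 cells expressing LAP1 and is applied at 0.3 µg/mL; score merges spot fluorescence near 667 nm with signal-to-noise over triplicate slides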
[11] = tested on: Sam68 (KHDRBS1); experiment: Sam68 small-molecule binders, primary screen, biochemical, small-molecule microarray, 635 nm fluorescence (AID 1125); details: small-molecule microarray binding, higher = more signal;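 further: score merges 667 nm channel intensity with signal to noise over triplicate slides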
[12] = tested on: Chordin-like protein 2 (CHRDL2); experiment: CHRDL2 small-molecule binders, primary screen, biochemical, small-molecule microarray, 635 nm fluorescence (AID 1126); details: small-molecule microarray binding, fluorescence 635 nm; higher = more signal;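 further: printed compound slides probed with Chrdl2 protein at 4 µg/mL for 1 h at 4 C; score merges 667 nm emission intensity with signal to noise over three replicate slides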
[13] = target: Concanavalin-A (Canavalia ensiformis) (UniProt P02866); experiment: ConA small-molecule binders, primary screen, artefact control for SMM control protein annotation, biochemical, small-molecule microarray, Alexa647 label, 635 nm (AID 1127); details: ConA-A647 binding fluorescence, higher = more signal;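 further: z combines 667 nm emission intensity with signal-to-noise across three replicate slides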
[14] = anti-His antibody binders, primary screen, artefact control for SMM control protein annotation, biochemical, small-molecule microarray, 635 nm fluorescence (AID 1128); details: anti-His Alexa647 antibody binding, higher = more signal;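 further: score merges feature fluorescence with signal-to-noise for each printed compound spot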
[15] = tested on: Human papillomavirus type 1a E7 protein (residues 1-88); experiment: HPV1a E7 small-molecule binders, primary screen, biochemical, small-molecule microarray, residues 1-88, 635 nm (AID 1129); details: small-molecule microarray binding, fluorescence 635 nm; higher = more signal
[16] = target: Focal adhesion kinase 1 (Homo sapiens) (UniProt Q05397); experiment: small-molecule microarray binders of FAK, primary screen, biochemical, 635/667 nm fluorescence, BSA, DTT (AID 1130); details: PTK2 binding, 635 nm fluorescence, higher = more signal;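 further: composite of spot emission at 667 nm and signal to noise over triplicate slides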
[17] = tested on: Fibrinogen (Alexa647-labelled); experiment: fibrinogen binders on compound microarrays, profiling panel, artefact control for SMM control-protein annotation, biochemical, small-molecule microarray, 635/667 nm fluorescence (AID 1131); details: fibrinogen-A647 binding fluorescence, higher = more signal;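 further: z-score merges 667 nm fluorescence with per-spot signal-to-noise over triplicate slides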
[18] = target: Follistatin (Homo sapiens) (UniProt P19883); experiment: follistatin binders on small-molecule microarrays, primary screen, biochemical, small-molecule microarray, 635/667 nm fluorescence (AID 1132); details: FST binding, 635 nm fluorescence, higher = more signal
[19] = target: Fibroblast growth factor 2 (Homo sapiens) (UniProt P09038); experiment: FGF2 binders on small-molecule microarrays, primary screen, biochemical, small-molecule microarray, 635/667 nm fluorescence (AID 1133); details: small-molecule microarray binding, FGF2, fluorescence 635/667; higher = more signal
[20] = mitochondrial membrane potential change in A549 cells, profiling panel, cell-based, JC-1 fluorescence, basal, 24 h, 100 nL (AID 1138); details: higher = more signal;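 further: A549 lung adenocarcinoma cells under basal conditions with no added stimulus; test concentration not given here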

Sequence of Focal adhesion kinase 1 (Homo sapiens) (Q05397 whole entry, looked up): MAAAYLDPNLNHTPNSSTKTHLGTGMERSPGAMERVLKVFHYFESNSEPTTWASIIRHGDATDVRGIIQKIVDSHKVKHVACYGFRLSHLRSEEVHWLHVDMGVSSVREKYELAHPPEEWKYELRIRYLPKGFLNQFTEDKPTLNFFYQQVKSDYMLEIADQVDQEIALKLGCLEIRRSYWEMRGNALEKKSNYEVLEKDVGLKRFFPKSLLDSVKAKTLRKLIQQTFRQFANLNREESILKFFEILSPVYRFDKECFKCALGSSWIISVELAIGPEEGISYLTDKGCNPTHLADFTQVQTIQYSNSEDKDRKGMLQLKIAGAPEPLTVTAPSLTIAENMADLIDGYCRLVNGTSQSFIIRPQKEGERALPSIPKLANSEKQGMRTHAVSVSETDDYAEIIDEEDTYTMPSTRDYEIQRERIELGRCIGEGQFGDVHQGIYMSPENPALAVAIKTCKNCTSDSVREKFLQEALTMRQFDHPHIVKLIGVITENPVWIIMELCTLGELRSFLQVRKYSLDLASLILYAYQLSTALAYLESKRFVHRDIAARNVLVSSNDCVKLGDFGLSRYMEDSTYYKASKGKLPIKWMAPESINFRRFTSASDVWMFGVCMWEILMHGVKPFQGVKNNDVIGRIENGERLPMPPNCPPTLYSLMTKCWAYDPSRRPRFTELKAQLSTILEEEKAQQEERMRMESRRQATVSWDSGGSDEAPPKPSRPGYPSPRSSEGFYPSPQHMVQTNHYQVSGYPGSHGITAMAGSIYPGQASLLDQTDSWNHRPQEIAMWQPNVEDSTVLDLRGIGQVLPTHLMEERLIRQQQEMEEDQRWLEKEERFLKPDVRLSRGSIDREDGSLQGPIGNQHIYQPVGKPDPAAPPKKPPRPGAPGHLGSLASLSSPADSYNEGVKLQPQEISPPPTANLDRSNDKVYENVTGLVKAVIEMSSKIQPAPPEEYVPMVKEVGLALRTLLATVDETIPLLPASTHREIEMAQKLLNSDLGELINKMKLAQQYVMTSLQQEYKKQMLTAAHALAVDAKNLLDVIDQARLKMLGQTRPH
Sequence of Concanavalin-A (Canavalia ensiformis) (P02866 whole entry, looked up): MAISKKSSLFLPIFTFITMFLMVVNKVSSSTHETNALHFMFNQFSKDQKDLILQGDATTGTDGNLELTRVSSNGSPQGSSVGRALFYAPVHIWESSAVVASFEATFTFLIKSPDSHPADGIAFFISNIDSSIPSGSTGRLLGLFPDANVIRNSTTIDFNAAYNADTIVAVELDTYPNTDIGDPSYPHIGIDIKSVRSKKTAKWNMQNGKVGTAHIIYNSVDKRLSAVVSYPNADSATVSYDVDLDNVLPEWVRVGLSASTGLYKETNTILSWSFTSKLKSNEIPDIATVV
Sequence of Torsin-1A-interacting protein 1 (Homo sapiens) (Q5JTV8 whole entry, looked up): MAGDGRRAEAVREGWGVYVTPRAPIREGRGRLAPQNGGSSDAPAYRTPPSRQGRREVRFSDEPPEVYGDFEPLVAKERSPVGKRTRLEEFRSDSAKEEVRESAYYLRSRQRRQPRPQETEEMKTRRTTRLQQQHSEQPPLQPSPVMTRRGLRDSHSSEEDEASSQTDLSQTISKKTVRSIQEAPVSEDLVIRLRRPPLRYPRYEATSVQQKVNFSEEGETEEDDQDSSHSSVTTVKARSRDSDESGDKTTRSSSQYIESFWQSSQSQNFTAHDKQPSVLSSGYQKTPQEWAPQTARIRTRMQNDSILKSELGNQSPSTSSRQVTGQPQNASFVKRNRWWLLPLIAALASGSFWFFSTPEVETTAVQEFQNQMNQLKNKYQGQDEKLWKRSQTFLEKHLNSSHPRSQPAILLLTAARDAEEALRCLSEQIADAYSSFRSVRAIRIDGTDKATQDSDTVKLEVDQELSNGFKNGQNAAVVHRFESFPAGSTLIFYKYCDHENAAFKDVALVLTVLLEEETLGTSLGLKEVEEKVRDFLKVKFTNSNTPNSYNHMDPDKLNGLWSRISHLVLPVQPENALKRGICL
Sequence of Fibroblast growth factor 2 (Homo sapiens) (P09038 whole entry, looked up): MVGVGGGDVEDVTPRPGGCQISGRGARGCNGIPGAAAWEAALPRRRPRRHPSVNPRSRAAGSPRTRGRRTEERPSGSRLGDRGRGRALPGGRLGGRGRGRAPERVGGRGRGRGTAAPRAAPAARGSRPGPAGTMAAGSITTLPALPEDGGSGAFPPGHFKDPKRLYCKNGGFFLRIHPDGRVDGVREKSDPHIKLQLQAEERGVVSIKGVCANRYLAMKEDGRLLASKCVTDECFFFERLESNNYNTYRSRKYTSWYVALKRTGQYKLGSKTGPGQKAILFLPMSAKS
Sequence of Albumin (Bos taurus) (P02769 whole entry, looked up): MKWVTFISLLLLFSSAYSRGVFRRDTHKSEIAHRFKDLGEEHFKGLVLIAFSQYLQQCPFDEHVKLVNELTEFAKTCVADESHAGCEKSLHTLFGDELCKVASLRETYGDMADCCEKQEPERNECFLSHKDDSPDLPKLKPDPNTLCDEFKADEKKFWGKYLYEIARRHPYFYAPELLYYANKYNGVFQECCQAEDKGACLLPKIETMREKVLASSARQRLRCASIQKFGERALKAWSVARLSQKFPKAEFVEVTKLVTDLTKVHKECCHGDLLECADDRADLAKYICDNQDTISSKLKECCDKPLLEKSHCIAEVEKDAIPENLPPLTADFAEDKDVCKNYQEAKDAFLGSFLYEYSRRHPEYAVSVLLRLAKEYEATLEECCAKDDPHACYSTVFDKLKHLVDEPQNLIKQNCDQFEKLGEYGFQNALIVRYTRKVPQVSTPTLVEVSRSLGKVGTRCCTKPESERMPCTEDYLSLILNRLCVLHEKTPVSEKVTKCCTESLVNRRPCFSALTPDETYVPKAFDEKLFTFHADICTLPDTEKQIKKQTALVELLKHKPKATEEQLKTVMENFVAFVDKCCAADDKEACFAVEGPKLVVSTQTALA
Sequence of Follistatin (Homo sapiens) (P19883 whole entry, looked up): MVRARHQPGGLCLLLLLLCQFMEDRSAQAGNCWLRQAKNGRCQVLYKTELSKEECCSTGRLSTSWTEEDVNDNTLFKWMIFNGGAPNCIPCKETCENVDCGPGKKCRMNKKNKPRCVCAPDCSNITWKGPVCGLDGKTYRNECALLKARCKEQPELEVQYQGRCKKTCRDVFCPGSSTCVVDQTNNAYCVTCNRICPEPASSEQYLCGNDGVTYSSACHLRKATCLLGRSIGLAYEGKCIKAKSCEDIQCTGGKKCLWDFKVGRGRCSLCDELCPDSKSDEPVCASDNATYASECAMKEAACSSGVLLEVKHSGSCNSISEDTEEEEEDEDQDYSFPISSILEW

| SMILES | composite z-score [1] | composite z-score [2] | composite z-score [3] | composite z-score [4] | composite Z-score [5] | composite z-score [6] | composite z-score [7] | composite z-score [8] | composite z-score [9] | composite z-score [10] | composite z-score [11] | composite z-score [12] | composite z-score [13] | composite z-score [14] | composite z-score [15] | composite z-score [16] | composite z-score [17] | composite z-score [18] | composite z-score [19] | z-score [20] |
| --- | --- | --- | --- | --- | --- | --- | --- | --- | --- | --- | --- | --- | --- | --- | --- | --- | --- | --- | --- | --- |
| COc1ccc([Si](C)(C)[C@H]2[C@H](CC(=O)N(CCO)Cc3ccccc3)O[C@@]3(C(=O)N(Cc4ccc(N5CCOC5=O)cc4)c4ccccc43)[C@@H]2C)cc1 | 0.493 | 0.473 | 0.639 | -0.604 | 0.989 (inactive) | -0.0044 | -0.168 | 0.393 | 0.704 | 0.0474 | 0.641 | 0.457 | 1.06 | 0.845 | 0.0593 | 0.16 | 0.474 | 0.878 | 0.66 | 0.784 |
| CC(C)C[C@@H]1NC(=O)[C@@]23C(=O)N[C@@H](Cc4ccccc4)C2[C@H](C)[C@@]2(C)O[C@H]2C3/C=C/C/C=C\CNC(=O)[C@H](Cc2ccccc2)NC1=O (stereo not given in full) | -0.2 | -0.194 | 0.569 | 0.533 | 0.376 (inactive) | -0.0881 | -0.128 | 0.848 | 0.138 | 0.379 | 0.456 | -0.0794 | 0.313 | 2.15 | 0.284 | -0.0582 | 0.894 | 0.515 | 0.31 | 1.22 |
| CCN(CC)c1ccc(N2CC=CC34O[C@@H]5C=CCOC(=O)[C@@H]5[C@H]3C(=O)N(C(C)CO)[C@@H]4C2=O)cc1 (stereo not given in full) | -0.153 | 0.166 | -0.438 | -1.28 | -0.237 (inactive) | -0.213 | -0.126 | 0.0808 | -0.67 | 0.0745 | -1.69 | -1.35 | -1.51 | -1.34 | -1.28 | -1.02 | -2.61 | -1.04 | -1.13 | 1.39 |
| COc1ccc([Si](C)(C)[C@H]2[C@H](CC(=O)N(CCO)Cc3ccccc3)O[C@@]3(C(=O)N(Cc4ccc(N5CCC5=O)cc4)c4ccccc43)[C@@H]2C)cc1 | 0.0434 | -0.231 | 1.25 | 0.101 | 0.506 (inactive) | -0.219 | -0.141 | 0.339 | 0.888 | 0.371 | -0.114 | 0.286 | 0.385 | 0.122 | -0.178 | 0.13 | 0.158 | 0.41 | 0.11 | 0.0735 |
| Cc1ccc(N2C(=O)c3ccccc3[C@](C)(C(=O)NC3CC3)[C@@H]2c2ccc(CO)cc2)nc1 | -0.341 | 0.0265 | 1.26 | -0.0191 | 0.186 (inactive) | -0.132 | -0.0698 | 0.78 | 0.529 | 1.18 | -0.501 | 0.407 | -0.816 | -0.373 | -0.644 | -0.0892 | -0.777 | 1.22 | 0.373 | 1.13 |
| [N-]=[N+]=NCc1ccccc1C[C@@]1(C(=O)NCc2ccccc2)N=C(c2ccc(OCCCO)cc2)O[C@@H]1c1ccccc1 | 0.0644 | 0.868 | 0.595 | 0.825 | 0.109 (inactive) | 0.0562 | -0.0389 | 0.28 | 0.86 | -0.401 | 0.474 | -1.01 | 0.266 | 1.87 | 1.13 | 0.621 | 0.483 | 0.327 | -0.165 | 1.79 |
| COCCCNC(=O)[C@@]1(C)c2ccccc2C(=O)N(Cc2cc(F)cc(C(F)(F)F)c2)[C@H]1c1ccc(CO)cc1 | -0.0769 | -0.144 | 0.0999 | -1.33 | 0.0737 (inactive) | -0.336 | -0.126 | 0.74 | 2.01 | 0.346 | 0.0363 | -1.94 | -0.453 | -0.224 | -1.01 | -0.706 | -1.61 | -1.48 | -0.521 | 1.25 |
| CC(C)CNC(=O)[C@@H]1c2ccccc2C(=O)N(Cc2ccc(OC(F)(F)F)cc2)[C@H]1c1ccc(CO)cc1 | -0.0234 | 0.327 | 1.69 | 0.0335 | 0.465 (inactive) | 0.0813 | 0.0081 | 0.572 | 2.36 | 0.0712 | 1.3 | -0.0181 | 1.07 | 1.31 | 1.19 | 1.04 | 0.647 | 1.34 | 1.09 | 0.71 |
| C=CC[C@]1(C(=O)N2CCCCC2)COC(c2ccc(OCCCO)cc2)=N1 | -0.138 | 0.179 | 1.01 | 0.837 | -0.216 (inactive) | -0.152 | -0.173 | 0.818 | 2.22 | 0.523 | -0.48 | -0.802 | -1.46 | -1.2 | 0.633 | -0.0161 | -0.236 | -0.465 | -0.453 | 2.27 |
| O=C1c2ccccc2[C@@]2(Cc3ccccc3N(CC(F)(F)F)C2=O)[C@H](c2ccc(CO)cc2)N1Cc1ccccc1C(F)(F)F | -0.0243 | 0.673 | -0.459 | -1.22 | 0.112 (inactive) | -0.0647 | -0.159 | 0.272 | -0.229 | 0.134 | -0.142 | -2.04 | -1.83 | -1.58 | -2.19 | -0.795 | -1.47 | -2.04 | -0.882 | 0.972 |
| CC(C)[C@@H](C(=O)O)n1cc(-c2ccccn2)nn1 | 0.0039 | -0.195 | 0.539 | 0.69 | 0.516 (inactive) | -0.146 | 0.0571 | 0.525 | 0.708 | 0.242 | 0.522 | -0.119 | 0.556 | 2.19 | 1.08 | 0.113 | 0.811 | -0.0164 | 0.712 | 1.88 |
| COc1ccc([Si](C)(C)[C@@H]2[C@@H](CC(=O)N3CCC[C@H]3CO)O[C@]3(C(=O)N(Cc4ccc(N5CCC5=O)cc4)c4ccccc43)[C@H]2C)cc1 | 0.257 | 0.241 | 0.303 | -0.82 | 0.566 (inactive) | 0.0026 | -0.0624 | 0.415 | 1.05 | -0.31 | 1.31 | 0.183 | 1.08 | 2.01 | 1.13 | 0.983 | 0.406 | 0.712 | 0.589 | 1.55 |
| CCOC(=O)C[C@H]1[C@H](OC(=O)c2cc3ccccc3oc2=O)[C@@H](NC(=O)c2ccccc2)c2cc(OCCCO)ccc2N1C(=O)Cc1ccc(OC)cc1 | -0.138 | 0.23 | 0.44 | -0.0029 | -0.0478 (inactive) | 0.0488 | -0.0578 | 0.467 | 0.257 | 0.324 | 0.382 | 0.357 | 0.773 | -0.657 | 0.345 | 0.5 | 0.465 | 0.856 | 0.948 | -0.42 |
| C=C1C=C(Br)C2(OCCCO2)[C@H]2OC12 (stereo not given in full) | 0.0684 | -0.491 | -0.0068 | -0.888 | 2.51 (inactive) | 0.0642 | -0.148 | -0.128 | -0.529 | -0.0289 | -0.404 | 0.646 | -0.71 | -1.16 | -0.315 | 0.0354 | -1.01 | 0.442 | 0.245 | 0.939 |
| COc1c(C)cc(-c2cc3c(c(CCc4ccccc4)n2)[Si](C(C)C)(C(C)C)OC3)cc1C | -0.131 | 0.162 | 0.0693 | -0.296 | 0.0537 (inactive) | 0.0179 | 0.0049 | 0.2 | 0.614 | 0.427 | 1.07 | 0.0922 | -0.17 | -0.611 | 0.654 | 0.158 | -0.074 | 0.483 | 0.0057 | 2.24 |
| COc1ccc(/C=C/C(=O)c2cccc(OCC(=O)OC(C)(C)C)c2)cc1 | -0.2 | -0.5 | 0.154 | 0.396 | -0.0202 (inactive) | -0.176 | -0.133 | -0.0082 | 0.872 | 0.651 | 1.02 | -0.55 | 0.4 | 0.0179 | 0.67 | 0.168 | 0.158 | -0.708 | -0.453 | 1.57 |

From PubChem BioAssay
